This is a sample that favours compounds with a hit; in the whole collection about 0.7% have one here.
Mtb hypoxia inh: reduces hypoxia-regulated biosensor signal in M. tuberculosis; M. tuberculosis hypoxia-regulated fluorescent reporter, fluorescence; fluorescence inhibition, % (test concentration not listed); actives 0.1% (n = 300,000); AID 1159583; in the data active = fluorescence inhibition mostly above about 23%, no sharp cut-off; inactive = mostly below about 17%
Mtb BioA inh: BioA (M. tuberculosis) enzyme inhibition. purified M. tuberculosis BioA enzyme, plate reader. inhibition, % at 9.99 µM. actives 0.096% (n = 360,000); in the data active = inhibition above about 40%
FadD28 binding: M. tuberculosis FadD28 bisubstrate binding inhibition; FadD28 bisubstrate probe binding, fluorescence polarization; inhibition, % at 12.5 µM; actives 0.22% (n = 360,000); AID 588549; in the data active = inhibition above about 8.5%, passing the limit was not always enough
3CLpro inhibitor: SARS-CoV 3CLpro protease inhibition; P0C6X7; recombinant SARS-CoV 3CLpro, quenched FRET peptide cleavage; inhibition, % at 6 µM; actives 0.14% (n = 290,000); in the data active = inhibition above about 12%
DUSP3 inh: DUSP3 (human) phosphatase inhibition | P51452 | inhibition, % at 13.3 µM | recombinant VHR phosphatase, pNPP absorbance | actives 0.52% (n = 290,000); in the data active = inhibition above about 50%
Target sequence (P51452 whole entry, looked up): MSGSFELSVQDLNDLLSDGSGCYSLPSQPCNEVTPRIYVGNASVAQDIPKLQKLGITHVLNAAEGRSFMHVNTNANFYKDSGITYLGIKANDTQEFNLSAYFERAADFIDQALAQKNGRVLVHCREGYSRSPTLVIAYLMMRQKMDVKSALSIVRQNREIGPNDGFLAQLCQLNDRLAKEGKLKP
Starred values were filed as active, the others as inactive; i = inactive; x = not tested or not shown.

SMILES	Mtb hypoxia inh	Mtb BioA inh	FadD28 binding	3CLpro inhibitor	DUSP3 inh
COc1ccccc1CNC(=O)C1Cc2cc(S(=O)(=O)N3CCCC3)ccc2N1C(C)=O (centres undefined)	-5.8	-0.2	-0.3	-6.4	7.8
CNC(=O)C1CCN(S(=O)(=O)c2c(C)noc2C=Cc2ccc(C)cc2)CC1	1.5	x	x	x	x
CCN=c1scc(-c2ccco2)n1N=Cc1ccc(OC)c(O)c1	7.1	x	x	x	x
CC[C@H](C)/C=C(C)/C=C/c1cc2c(cn1)C(=O)[C@@](C)(OC(C)=O)C(O)=C2Cl	x	3.0	10.9*	x	x
Cc1cc2ncc(C(=O)Nc3ccccc3)c(C)n2n1	-9.7	x	-0.1	-4.5	-23.4
O=C1c2cc(O)cc(O)c2C(=O)c2c1cc(O)c([C@@H](CO)CCO)c2O	x	6.0	19.8*	x	x
CC(=O)Nc1c2c(nn1-c1ccccc1C)CSC2	12.2	-1.2	-2.5	-2.7	57.5*
O=C(/C=C/c1cn(CC(O)CN2CCCCC2)c2ccccc12)c1ccccc1 (centres undefined)	32.6*	x	-1.6	-0.1	20.1
O=C1CCCN1CCCN=c1c([N+](=O)[O-])nn(-c2ccc(Cl)cc2)n1O	45.6*	x	-2.6	0.3	13.4
Cc1nn(C)c(C)c1S(=O)(=O)N(CC(=O)N1CCc2ccccc21)c1ccc(C(C)C)cc1	-1.0	0.2	-4.1	1.6	50.3*
Nc1nnc(SCC(=O)Nc2ccc(Cl)c(C(=O)O)c2)s1	-3.6	x	-0.7	4.2	56.4*
COc1ccc(C(=O)OCC[N+]2(C)CCOCC2)cc1	1.6	-3.8	-0.2	-1.8	52.7*
CCOc1ccc2oc(C(=O)OCC(=O)NCc3ccc(OC)cc3)c(C)c2c1	32.4*	-4.7	-3.2	x	x
COc1cc2cc3c(N)c(C(=O)NCc4ccco4)sc3nc2cc1OC	x	3.0	1.1	-0.6	4.2
COc1ccc2oc(C(=O)OCC(=O)NCc3ccc(OC)c(OC)c3)c(C)c2c1	1.8	0.3	-0.9	x	x
COc1cc(/C=C(/C#N)c2nc(-c3cc4ccccc4oc3=O)cs2)cc([N+](=O)[O-])c1O	x	x	x	2.6	100.7*
CC1OC(OCCC(=O)O)C(O)CC1O (centres undefined)	7.2	x	x	x	x
C#CCOCCOCCOCCNc1nc(N2CCN(C(=O)C(CCCCN)n3cc(C(N)C(C)CC)nn3)CC2)nc(N2CCN(C(=O)C(C(C)CC)n3cc(C(N)CC(C)C)nn3)CC2)n1 (centres undefined)	10.4	x	x	x	x
COC(=O)C1=C(c2ccc(-c3ccccc3)c(F)c2)CC2CCC1N2C(=O)NCCO (centres undefined)	1.2	x	x	x	x
Cc1cccc(N=C2NC(=O)CS2)c1	9.9	2.6	-3.8	-3.7	33.4
Cc1ccccc1N=C1NC(=O)/C(=C/c2cccn2-c2cccc(C(=O)O)c2)S1	-2.5	x	x	-2.6	56.3*
CCn1c(=N)n(CC(=O)OC)c2ccccc21	5.6	-4.9	0.8	-0.3	55.9*
CC(=NNC(=O)c1ccccc1O)c1cccc(NC(=O)c2ccccc2)c1	-0.4	x	x	x	x
Cc1ccccc1C(=O)/C(C#N)=N/Nc1c(C)n(C)n(-c2ccccc2)c1=O	2.5	21.9	-1.1	3.9	51.3*
C=CS(=O)(=O)N(Cc1ccccc1Br)C(CO)Cc1ccccc1 (centres undefined)	0.4	x	x	x	x
SMILES	Mtb hypoxia inh	Mtb BioA inh	FadD28 binding	3CLpro inhibitor	DUSP3 inh
CN1C(=O)/C(=C\c2ccc(N3CCCCC3)o2)C(=O)NC1=S	x	-0.4	-2.8	-1.2	-16.7
CCc1cccc2c(C(=O)COC(=O)/C=C/c3ccc(O)c(OC)c3)c[nH]c12	x	-4.3	34.9*	-2.8	12.1
CN(CC(=O)Nc1ccc(OC(F)(F)F)cc1)C(=O)/C=C/c1cc2c(cc1[N+](=O)[O-])OCO2	29.6*	3.4	-2.6	x	x
O=C(CSCc1ccc(Cl)cc1)Nc1ccccc1C(=O)N1CCOCC1	2.7	-1.3	0.6	-1.8	9.9
CC1=C([N+](=O)[O-])C(c2ccccc2Cl)NC(=O)N1 (centres undefined)	-2.6	-2.2	-2.2	-4.7	17.9
COc1ccc(C2=NN(c3nc4ccccc4s3)C(=O)C2=CN(C)C)cc1	4.4	x	x	x	x
CC(C)Oc1ccc(CNC(=O)Cn2ccc3cc(S(=O)(=O)N4CCCC4)ccc32)cc1	10.3	0.3	-3.3	1.3	52.9*
CC(=O)C1=NN(c2ccccc2)C2(SC(=Cc3ccccc3)C(=O)N2c2ccccc2)S1 (centres undefined)	10.7	x	x	x	x
CCCNS(=O)(=O)c1ccc(NC(=O)c2cccnc2)cc1	0.8	22.8	-1.5	3.3	28.5
CCc1ccc(OCC(=O)NNCC(=O)Nc2ccc(OC)cc2)cc1	56.9*	-0.6	0.8	x	x
COc1ccc(C(c2sc3nc(C)nn3c2O)N2CCC(C(N)=O)CC2)cc1OC (centres undefined)	4.5	2.3	-3.4	0.4	9.1
O=C(NCc1ccc(Cl)cc1)c1ccc2nc[nH]c2c1	4.9	x	-3.4	-2.0	-3.6
Cc1c(-c2cc(Br)ccc2O)nc2cc3c(cc2c1C)OCO3	4.3	-2.7	29.5*	-0.2	1.9
O=C(OCC(=O)c1ccc(Cl)cc1Cl)c1ccccn1	30.2*	-0.4	-0.6	x	x
C=CCc1cc(C=Nn2cnnc2)cc(OCC)c1O	-80.8	x	x	x	x
COc1cc2c(cc1NC(=S)NC(=O)C=Cc1ccc(OC)c(OC)c1)oc1ccccc12	6.1	x	x	x	x
COc1ccc(C2C(C#N)=C(N)Oc3cc(N)ccc32)cc1 (centres undefined)	7.1	-0.7	-0.3	2.6	55.7*
COc1ccc(-n2nnnc2SCC(=O)c2ccc(O)c(O)c2)cc1	x	-1.3	11.8*	-2.1	13.3
CC(C)n1c(NCc2cc(Cl)ccc2O)nc2ccccc21	21.4	-0.4	-9.0	-3.7	54.5*
CC(=O)N1c2ccc(S(=O)(=O)N3CCCCC3)cc2CC1C(=O)NCc1ccccc1C (centres undefined)	5.0	0.7	0.1	-3.5	52.1*
Cc1cc(C)cc(N=C2NC(=O)CS2)c1	16.0	1.2	-3.0	0.8	58.7*
CC1=NN(c2ccccc2)C(=O)C1=Cc1ccc(Oc2ccc([N+](=O)[O-])cc2[N+](=O)[O-])cc1	0.3	x	x	x	x
CCn1nc([N+](=O)[O-])c(C(C#N)c2nc3ccccc3n2C)c(Cl)c1=O (centres undefined)	11.6	1.7	1.0	-1.3	-10.0
Cc1nn2c(C)c(C(=O)Nc3ccccc3)cnc2c1C#N	6.6	0.9	-0.9	2.3	51.4*
O=S(=O)(c1ccc(F)cc1)N1CN(Cc2ccco2)c2nc3ccccc3nc21	1.2	x	3.2	-6.3	51.6*
CC1SC(c2cccc(Cl)c2)NC1=O (centres undefined)	3.7	-0.1	-4.0	-1.3	12.9
O=C(C1=CC(c2ccccc2)CC(OCc2ccc(CO)cc2)O1)N1CCCCCCC1 (centres undefined)	9.3	x	x	x	x

High-throughput results from PubChem BioAssay.
